Results on 38 compounds are retold here after PubChem BioAssay (NCI).

Compounds without any hit were thinned out: in the full panel of roughly 83,000, 20% have a hit.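 Compound tested at a single concentration for 48 hours in 96-well plates; a percent growth value below 10 was scored as active.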 Unmarked numbers belong to inactive results. Calls of active or inactive are those of the source.

The first test relates to T-47D breast. Briefly: NCI-60 one-dose screen, 48 h (100 = growth as untreated, 0 = no growth, -100 = all killed). The settings on record: 10 µM.
Regarding `COc1ccccc1CNCCCCCCCCCCCCN1C(=O)c2ccc3c4c(ccc(c24)C1=O)C(=O)N(CCCCCCCCCCCCNCc1ccccc1OC)C3=O`, the growth is 119%.

For `Cc1nn(CC(=O)O)c2c1C(=O)CC(C)(C)C2`, the growth was 104%.

Take `CCCCCCCCCCCCCCn1c2ccccc2c2c3c(c4c5cc(OC)ccc5oc4c21)C(=O)NC3=O`: the growth was 104%.

In the case of `COc1cccc(C2C3=C(COC3=O)N(CCO)c3cc4c(cc32)OCO4)c1` (stereo unspecified), the growth was 49.1%.

Regarding `CCCCCCCCCCCCCCNc1nc(CO)ncc1-c1ccc(C(F)(F)F)cc1`, the growth was 95.6%.

Regarding `CN1CCc2cccc3c2C1Cc1ccc(O)c(O)c1-3` (stereo unspecified), the growth is 89.3%.

Take `O=C1NC(=S)S/C1=C\c1cccc([N+](=O)[O-])c1`: the growth was 90.2%.

In the case of `CN(C)C(=S)SCN1C(=O)c2ccc([N+](=O)[O-])cc2S1(=O)=O`, the growth is 102%.

Take `O=C(Nc1ccc(Cl)c(Cl)c1)OCn1ncc2ccc([N+](=O)[O-])cc21`: the growth is 80%.

On to `CC(C)(C)[Si](C)(C)OC1[C@@H](CNC(=O)NC(=O)CCl)O[C@@H](n2cnc3c(N)ncnc32)[C@H]1O[Si](C)(C)C(C)(C)C` (stereo partly specified), for which the growth was 13.5%.

Consider `COC(=O)c1c2c(c(C)[n+]([O-])c1C)C(=O)C=C(NCc1ccc(F)cc1)C2=O`, for which the growth is -41.1% (active).

In the case of `CCCN(CCC)c1ccc(/C=C/c2ccc3cc(OCC)ccc3n2)cc1`, the growth is 59.1%.

As to `CCOC(=O)c1c(Cl)c2c(n1Cc1cc(OC)cc(OC)c1)-c1oncc1CCC2`, the growth is 51.7%.

For the compound `O=c1[nH]c(=S)[nH]c(=O)n1Cc1cccc2ccccc12`, the growth was 99.5%.

As to `CC1=CN2C(=NC3=C(CCCC/C3=C\c3ccccc3)C2c2ccccc2)S1` (stereo unspecified), the growth was 91%.

`COc1cc(CNCCN2C(=O)c3ccc4c5c(ccc(c35)C2=O)C(=O)N(CCNCc2cc(OC)c(OC)c(OC)c2)C4=O)cc(OC)c1OC`: the growth was -56.2% (active).

Consider `COc1ccc(-c2nc3sc(C)nn3c2-c2nc3cc(C)c(C)cc3[nH]2)cc1`, for which the growth is 95.4%.

For `Cc1nc2cc(Nc3nc(NCCN)nc(Nc4ccc(F)cc4)n3)ccc2n1Cc1ccccc1`, the growth was 69.1%.

In the case of `Cc1ccc2c(N/N=C\c3ccco3)cc(C)nc2n1`, the growth was 37.4%.

Turning to `CCCC1=NNC(=O)C1`, the growth is 101%.

Regarding `O=C(NCc1ccc(F)cc1)C1CN(c2ccc(Cl)cc2)N(c2ccc(Cl)cc2)C1=O` (stereo unspecified), the growth is 49.9%.

As for `CC1SC(c2ccc(Cl)cc2)N(CCc2cccs2)C1=O` (stereo unspecified), the growth is 9.51% (active).

Consider `COc1cccc2c(=O)c3c(sc12)c(NCCN(C)C)nc1ccccc13`, for which the growth was 61.3%.

As to `NC(=O)c1cccc(-n2ccc3cc(NC(=O)Nc4ccc(Cl)c(Cl)c4)ccc32)n1`, the growth is 49.3%.

With `Cc1ccc(S(=O)(=O)N2C/C(=C\c3cc(F)cc(F)c3)C(=O)/C(=C/c3cc(F)cc(F)c3)C2)cc1`, the growth is -0.238% (active).

In the case of `Cn1c(=O)c(S(=O)(=O)c2ccccc2)cc2ccc3c(cnn3-c3ccc(Cl)cc3)c21`, the growth is 50.5%.

In the case of `CSc1ccc(OC(C)=O)cc1C`, the growth is 90.6%.

With `O=c1onc(-c2ccccc2)c2ccccc12`, the growth was 97.8%.

For the compound `Nc1cc(Br)c(-c2nnc(CCC(=O)c3nc4ccccc4[nH]3)o2)c(Br)c1`, the growth was 72.6%.

For `O=C1CC2c3cc(-c4cc5ccccc5o4)ccc3CCN2C(=O)N1c1ccccc1` (stereo unspecified), the growth is 57.4%.

As to `COc1cccc(-c2ccc3c(c2)C2CCN(Cc4ccccc4)C3C2)c1` (stereo unspecified), the growth is 76.3%.

For the compound `CCCCCCCCCCCCSC1=CC(=O)C=CC1=O`, the growth is 30.6%.

Turning to `COc1cc(/C=C/C(=O)C2=C(/C=C/c3ccc(O)c(OC)c3)NC(=O)NC2c2ccc(O)c(OC)c2)ccc1O` (stereo unspecified), the growth is 86.7%.

Regarding `CCOC(=O)c1c(Cl)c2c(n1Cc1ccc(OC)cc1)-c1oncc1CCC2`, the growth was 83.6%.

Regarding `Cc1nc2cc(Nc3nc(N4CCCCC4)nc(N4CCOCC4)n3)ccc2n1Cc1ccccc1`, the growth is -8% (active).

For the compound `COc1ccc(C2CC(c3cc(OC)c(OC)c(OC)c3)=NN2c2ccc(S(N)(=O)=O)cc2)cc1` (stereo unspecified), the growth was 55.9%.

Consider `Brc1ccccc1Nc1ccc2nnc(-c3ccncc3)n2n1`, for which the growth is 80.6%.

Turning to `Brc1ccc(SCN(CSc2ccc(Br)cc2)Cc2ccccc2)cc1`, the growth is 84.7%.

The next test deals with BT-549 breast. Described as above. The settings on record: 10 µM unless noted.
With `COc1ccccc1CNCCCCCCCCCCCCN1C(=O)c2ccc3c4c(ccc(c24)C1=O)C(=O)N(CCCCCCCCCCCCNCc1ccccc1OC)C3=O`, the growth was 70.5%.

Consider `Cc1nn(CC(=O)O)c2c1C(=O)CC(C)(C)C2`, for which the growth was 104%.

For the compound `CCCCCCCCCCCCCCn1c2ccccc2c2c3c(c4c5cc(OC)ccc5oc4c21)C(=O)NC3=O`, the growth was 101%.

With `COc1cccc(C2C3=C(COC3=O)N(CCO)c3cc4c(cc32)OCO4)c1` (stereo unspecified), the growth was 37.2%.

In the case of `CCCCCCCCCCCCCCNc1nc(CO)ncc1-c1ccc(C(F)(F)F)cc1`, the growth is 110%.

Take `CN1CCc2cccc3c2C1Cc1ccc(O)c(O)c1-3` (stereo unspecified): the growth was 81.6%.

For the compound `O=C1NC(=S)S/C1=C\c1cccc([N+](=O)[O-])c1`, the growth is 81.2%.

On to `CN(C)C(=S)SCN1C(=O)c2ccc([N+](=O)[O-])cc2S1(=O)=O`, for which the growth was 80.8%.

For the compound `O=C(Nc1ccc(Cl)c(Cl)c1)OCn1ncc2ccc([N+](=O)[O-])cc21`, the growth was 78.5%.

Take `CC(C)(C)[Si](C)(C)OC1[C@@H](CNC(=O)NC(=O)CCl)O[C@@H](n2cnc3c(N)ncnc32)[C@H]1O[Si](C)(C)C(C)(C)C` (stereo partly specified): the growth is -70.6% (active).

Regarding `COC(=O)c1c2c(c(C)[n+]([O-])c1C)C(=O)C=C(NCc1ccc(F)cc1)C2=O`, the growth is -91.3% (active).

`CCCN(CCC)c1ccc(/C=C/c2ccc3cc(OCC)ccc3n2)cc1`: the growth is 119%.

For `CCOC(=O)c1c(Cl)c2c(n1Cc1cc(OC)cc(OC)c1)-c1oncc1CCC2`, the growth was 69.9%.

With `O=c1[nH]c(=S)[nH]c(=O)n1Cc1cccc2ccccc12`, the growth is 107%.

On to `CC1=CN2C(=NC3=C(CCCC/C3=C\c3ccccc3)C2c2ccccc2)S1` (stereo unspecified), for which the growth was 108%.

Regarding `COc1cc(CNCCN2C(=O)c3ccc4c5c(ccc(c35)C2=O)C(=O)N(CCNCc2cc(OC)c(OC)c(OC)c2)C4=O)cc(OC)c1OC`, the growth is -93.8% (active).

For `COc1ccc(-c2nc3sc(C)nn3c2-c2nc3cc(C)c(C)cc3[nH]2)cc1`, the growth is 96.5%.

As for `Cc1nc2cc(Nc3nc(NCCN)nc(Nc4ccc(F)cc4)n3)ccc2n1Cc1ccccc1`, the growth was 90%.

For the compound `Cc1ccc2c(N/N=C\c3ccco3)cc(C)nc2n1`, the growth is 87.7%.

In the case of `CCCC1=NNC(=O)C1`, the growth is 99.2%.

On to `O=C(NCc1ccc(F)cc1)C1CN(c2ccc(Cl)cc2)N(c2ccc(Cl)cc2)C1=O` (stereo unspecified), for which the growth is 61.2%.

Consider `CC1SC(c2ccc(Cl)cc2)N(CCc2cccs2)C1=O` (stereo unspecified), for which the growth is -39.3% (active).

Turning to `COc1cccc2c(=O)c3c(sc12)c(NCCN(C)C)nc1ccccc13`, the growth was 61.3%.

`NC(=O)c1cccc(-n2ccc3cc(NC(=O)Nc4ccc(Cl)c(Cl)c4)ccc32)n1`: the growth was 65.8%.

In the case of `Cc1ccc(S(=O)(=O)N2C/C(=C\c3cc(F)cc(F)c3)C(=O)/C(=C/c3cc(F)cc(F)c3)C2)cc1`, the growth was -16.9% (active).

For the compound `Cn1c(=O)c(S(=O)(=O)c2ccccc2)cc2ccc3c(cnn3-c3ccc(Cl)cc3)c21`, the growth was 66.1%.

Consider `CSc1ccc(OC(C)=O)cc1C`, for which the growth was 98%.

Consider `O=c1onc(-c2ccccc2)c2ccccc12`, for which the growth was 118%.

Take `Nc1cc(Br)c(-c2nnc(CCC(=O)c3nc4ccccc4[nH]3)o2)c(Br)c1`: the growth was 40.6%.

Take `O=C1CC2c3cc(-c4cc5ccccc5o4)ccc3CCN2C(=O)N1c1ccccc1` (stereo unspecified): the growth was 92.2%.

On to `COc1cccc(-c2ccc3c(c2)C2CCN(Cc4ccccc4)C3C2)c1` (stereo unspecified), for which the growth was 64.2%.

For `CCCCCCCCCCCCSC1=CC(=O)C=CC1=O`, the growth was 16.5%.

On to `COc1cc(/C=C/C(=O)C2=C(/C=C/c3ccc(O)c(OC)c3)NC(=O)NC2c2ccc(O)c(OC)c2)ccc1O` (stereo unspecified), for which the growth was 93.4%.

As to `CCOC(=O)c1c(Cl)c2c(n1Cc1ccc(OC)cc1)-c1oncc1CCC2`, the growth is 70.4%.

With `Cc1nc2cc(Nc3nc(N4CCCCC4)nc(N4CCOCC4)n3)ccc2n1Cc1ccccc1`, the growth was 63.2%.

As to `COc1ccc(C2CC(c3cc(OC)c(OC)c(OC)c3)=NN2c2ccc(S(N)(=O)=O)cc2)cc1` (stereo unspecified), the growth was 83.9%.

In the case of `Brc1ccccc1Nc1ccc2nnc(-c3ccncc3)n2n1`, the growth is 107%.

With `Brc1ccc(SCN(CSc2ccc(Br)cc2)Cc2ccccc2)cc1`, the growth is -15.2% (active).
